Consider 33 compounds from the supplement of paper PMC10127200.

Counter-ions that a name gives are not always drawn.

The subject of the assay is HEPG2. The assay is described as follows: Euclidean distance of Cell Painting phenotypic profile (signed KS, 77 features) to DMSO centroid (dimensionless distance); 5 or 10 uM (library dependent); higher = stronger phenotypic change vs DMSO (phenoactivity). Particulars: 48 h. An outline of the steps:
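Harmony extracted 77 features from 20X confocal images (9 fields/well) of stained cells, scoring each as a signed Kolmogorov-Smirnov statistic against same-plate vehicle wells. The cells, five cancer lines and a healthy fibroblast line, had received library compounds for 48 h at 10 or 5 uM depending on library, with 0.1% DMSO final. Phenoactivity is the Euclidean distance from each plate-position-corrected, correlation-weighted, top-dose replicate-averaged profile to the median vehicle profile.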
`CN(C)CCCOc1nn(Cc2ccccc2)c2ccccc12` [Benzydamine HCl] registered an Euclidean distance of 0.87.
In the case of `CC(=O)NCCCS(=O)(=O)O` [Acamprosate Calcium], the Euclidean distance worked out at 0.967.
The compound `CNC(=O)c1cc(Oc2ccc(NC(=O)Nc3ccc(Cl)c(C(F)(F)F)c3)cc2)ccn1` [Sorafenib] came in with an Euclidean distance of 2.93.
As for `C#Cc1cccc(Nc2ncnc3cc4c(cc23)OCCOCCOCCO4)c1` [Icotinib], the Euclidean distance was found to be 1.35.
As for `Cc1cc([C@@H](C)Nc2ccccc2C(=O)O)c2nc(N3CCOCC3)cc(=O)n2c1`, the Euclidean distance turned out to be 1.59.
`CO/N=C(\C(=O)N[C@@H]1C(=O)N2C(C(=O)OCOC(=O)C(C)(C)C)=C(/C=C\c3scnc3C)CS[C@H]12)c1csc(N)n1` [Cefditoren Pivoxil] returned an Euclidean distance of 2.12.
Consider `CC[C@@H](C)Nc1cc(C(=O)N[C@H]2C[C@H]3CC[C@@H](C2)N3c2ccc(C(=O)C3CC3)cn2)c(C)cc1C(N)=O`, for which the Euclidean distance was determined as 4.37.
The value for `CC(C)NCC(O)COc1ccc(CCOCC2CC2)cc1` (stereo not drawn) [Betaxolol] was 1.64; that for `COc1cc2c(cc1OC)[C@@H](Cc1cc(OC)c(OC)c(OC)c1)[N+](C)(CCCOC(=O)CC/C=C/CCC(=O)OCCC[N+]1(C)CCc3cc(OC)c(OC)cc3[C@H]1Cc1cc(OC)c(OC)c(OC)c1)CC2` (stereo partly drawn) [Mivacurium chloride] was 0.442; that for `O=C(CCc1ccc(O)cc1)c1c(O)cc(O)cc1O[C@@H]1O[C@H](CO)[C@@H](O)[C@H](O)[C@H]1O` [Phlorizin] was 1.02.
Compound `Nc1nc2c(ncn2COCCO)c(=O)[nH]1` [Aciclovir] had an Euclidean distance of 1.25.
On to `CCCCC(O)c1ccccc1` (stereo not drawn) [Fenipentol], for which the Euclidean distance stood at 0.912.
To `COc1ccc(CCc2nc3cc(-c4c(C)noc4C)ccc3n2C[C@H](C)N2CCOCC2)cc1Cl` belongs 1.67; to `CCCC(=O)Nc1ccc(OCC(O)CNC(C)C)c(C(C)=O)c1` (stereo not drawn) [Acebutolol HCl], 0.817.
In turn, `CCn1c(N)c(C(=O)NC)c(=O)c2ccc(C#CC(C)(O)COC)nc21` (stereo not drawn) displayed an Euclidean distance of 1.53.
Turning to `Cc1onc(-c2c(F)cccc2Cl)c1C(=O)N[C@@H]1C(=O)N2[C@@H]1SC(C)(C)[C@@H]2C(=O)O` [Flucloxacillin sodium], the Euclidean distance came to 0.664.
Compound `CCCC(=O)O[C@]1(C(=O)COC(C)=O)CC[C@H]2[C@@H]3C[C@H](F)C4=CC(=O)C=C[C@]4(C)[C@@]3(F)[C@@H](O)C[C@@]21C` [Difluprednate] registered an Euclidean distance of 0.695.
For `C=CC(=O)N1CCC([C@@H]2CCNc3c(C(N)=O)c(-c4ccc(Oc5ccccc5)cc4)nn32)CC1` [Zanubrutinib (BGB-3111)], the Euclidean distance stood at 0.671.
On to `Cc1cccc(Nc2ccccc2C(=O)O)c1C` [Mefenamic Acid], for which the Euclidean distance is 0.673.
`CN1CCN(c2cc3c(cc2F)c(=O)c(C(=O)O)cn3-c2ccc(F)cc2)CC1` [Difloxacin hydrochloride] returned an Euclidean distance of 0.824.
In the case of `COc1cc(OC)c(C(=O)CCCN2CCCC2)c(OC)c1` [Buflomedil HCl], the Euclidean distance was 0.715.
Regarding `O=c1c(O)c(-c2ccc(O)cc2)oc2cc(O)cc(O)c12` [Kaempferol], the Euclidean distance was 0.783.
The value for `O=C(O)[C@H](O)Cc1ccc(O)c(O)c1` [Danshensu] was 1.33; that for `CC(C)Cn1cnc2c(N)nc3ccccc3c21` [Imiquimod] was 0.448.
The compound `CN(C)CCC(c1ccc(Br)cc1)c1ccccn1` (stereo not drawn) [Brompheniramine hydrogen maleate] yielded an Euclidean distance of 0.5.
To `CC1=C(/C=C/C(C)=C/C=C/C(C)=C/C(=O)Nc2ccc(O)cc2)C(C)(C)CCC1` [Fenretinide] belongs 1.91.
In turn, `CC(=O)OCC(=O)[C@H]1CC[C@H]2[C@@H]3CCC4=CC(=O)CC[C@]4(C)[C@H]3CC[C@]12C` [Deoxycorticosterone acetate] showed an Euclidean distance of 0.569.
Compound `CCCCc1oc2ccccc2c1C(=O)c1cc(I)c(OCCN(CC)CC)c(I)c1` [Amiodarone HCl] displayed an Euclidean distance of 2.01.
Regarding `Cc1cc(C#N)cc(C)c1Oc1nc(Nc2ccc(C#N)cc2)nc(N)c1Br` [Etravirine (TMC125)], the Euclidean distance was 2.06.
Compound `Cc1c(C(=O)NN2CCCCC2)nn(-c2ccc(Cl)cc2Cl)c1-c1ccc(I)cc1` returned an Euclidean distance of 0.6.
Regarding `OC(c1cc(C(F)(F)F)nc2c(C(F)(F)F)cccc12)C1CCCCN1` (stereo not drawn) [Mefloquine HCl], the Euclidean distance was 4.9.
Turning to `Nc1ccn([C@@H]2O[C@H](CO)[C@@H](O)[C@@H]2O)c(=O)n1` [Cytarabine], the Euclidean distance was found to be 2.79.
`Cc1cc(O)c(C(=O)N[C@@H](C(=O)N[C@@H]2C(=O)N3C(C(=O)O)=C(CSc4nnnn4C)CS[C@H]23)c2ccc(O)cc2)cn1` [Cefpiramide sodium]: the Euclidean distance worked out at 0.51.
